The source of these data is the supplement of paper PMC11001985.

Chain of UniProt Q13813 (Q13813 whole entry): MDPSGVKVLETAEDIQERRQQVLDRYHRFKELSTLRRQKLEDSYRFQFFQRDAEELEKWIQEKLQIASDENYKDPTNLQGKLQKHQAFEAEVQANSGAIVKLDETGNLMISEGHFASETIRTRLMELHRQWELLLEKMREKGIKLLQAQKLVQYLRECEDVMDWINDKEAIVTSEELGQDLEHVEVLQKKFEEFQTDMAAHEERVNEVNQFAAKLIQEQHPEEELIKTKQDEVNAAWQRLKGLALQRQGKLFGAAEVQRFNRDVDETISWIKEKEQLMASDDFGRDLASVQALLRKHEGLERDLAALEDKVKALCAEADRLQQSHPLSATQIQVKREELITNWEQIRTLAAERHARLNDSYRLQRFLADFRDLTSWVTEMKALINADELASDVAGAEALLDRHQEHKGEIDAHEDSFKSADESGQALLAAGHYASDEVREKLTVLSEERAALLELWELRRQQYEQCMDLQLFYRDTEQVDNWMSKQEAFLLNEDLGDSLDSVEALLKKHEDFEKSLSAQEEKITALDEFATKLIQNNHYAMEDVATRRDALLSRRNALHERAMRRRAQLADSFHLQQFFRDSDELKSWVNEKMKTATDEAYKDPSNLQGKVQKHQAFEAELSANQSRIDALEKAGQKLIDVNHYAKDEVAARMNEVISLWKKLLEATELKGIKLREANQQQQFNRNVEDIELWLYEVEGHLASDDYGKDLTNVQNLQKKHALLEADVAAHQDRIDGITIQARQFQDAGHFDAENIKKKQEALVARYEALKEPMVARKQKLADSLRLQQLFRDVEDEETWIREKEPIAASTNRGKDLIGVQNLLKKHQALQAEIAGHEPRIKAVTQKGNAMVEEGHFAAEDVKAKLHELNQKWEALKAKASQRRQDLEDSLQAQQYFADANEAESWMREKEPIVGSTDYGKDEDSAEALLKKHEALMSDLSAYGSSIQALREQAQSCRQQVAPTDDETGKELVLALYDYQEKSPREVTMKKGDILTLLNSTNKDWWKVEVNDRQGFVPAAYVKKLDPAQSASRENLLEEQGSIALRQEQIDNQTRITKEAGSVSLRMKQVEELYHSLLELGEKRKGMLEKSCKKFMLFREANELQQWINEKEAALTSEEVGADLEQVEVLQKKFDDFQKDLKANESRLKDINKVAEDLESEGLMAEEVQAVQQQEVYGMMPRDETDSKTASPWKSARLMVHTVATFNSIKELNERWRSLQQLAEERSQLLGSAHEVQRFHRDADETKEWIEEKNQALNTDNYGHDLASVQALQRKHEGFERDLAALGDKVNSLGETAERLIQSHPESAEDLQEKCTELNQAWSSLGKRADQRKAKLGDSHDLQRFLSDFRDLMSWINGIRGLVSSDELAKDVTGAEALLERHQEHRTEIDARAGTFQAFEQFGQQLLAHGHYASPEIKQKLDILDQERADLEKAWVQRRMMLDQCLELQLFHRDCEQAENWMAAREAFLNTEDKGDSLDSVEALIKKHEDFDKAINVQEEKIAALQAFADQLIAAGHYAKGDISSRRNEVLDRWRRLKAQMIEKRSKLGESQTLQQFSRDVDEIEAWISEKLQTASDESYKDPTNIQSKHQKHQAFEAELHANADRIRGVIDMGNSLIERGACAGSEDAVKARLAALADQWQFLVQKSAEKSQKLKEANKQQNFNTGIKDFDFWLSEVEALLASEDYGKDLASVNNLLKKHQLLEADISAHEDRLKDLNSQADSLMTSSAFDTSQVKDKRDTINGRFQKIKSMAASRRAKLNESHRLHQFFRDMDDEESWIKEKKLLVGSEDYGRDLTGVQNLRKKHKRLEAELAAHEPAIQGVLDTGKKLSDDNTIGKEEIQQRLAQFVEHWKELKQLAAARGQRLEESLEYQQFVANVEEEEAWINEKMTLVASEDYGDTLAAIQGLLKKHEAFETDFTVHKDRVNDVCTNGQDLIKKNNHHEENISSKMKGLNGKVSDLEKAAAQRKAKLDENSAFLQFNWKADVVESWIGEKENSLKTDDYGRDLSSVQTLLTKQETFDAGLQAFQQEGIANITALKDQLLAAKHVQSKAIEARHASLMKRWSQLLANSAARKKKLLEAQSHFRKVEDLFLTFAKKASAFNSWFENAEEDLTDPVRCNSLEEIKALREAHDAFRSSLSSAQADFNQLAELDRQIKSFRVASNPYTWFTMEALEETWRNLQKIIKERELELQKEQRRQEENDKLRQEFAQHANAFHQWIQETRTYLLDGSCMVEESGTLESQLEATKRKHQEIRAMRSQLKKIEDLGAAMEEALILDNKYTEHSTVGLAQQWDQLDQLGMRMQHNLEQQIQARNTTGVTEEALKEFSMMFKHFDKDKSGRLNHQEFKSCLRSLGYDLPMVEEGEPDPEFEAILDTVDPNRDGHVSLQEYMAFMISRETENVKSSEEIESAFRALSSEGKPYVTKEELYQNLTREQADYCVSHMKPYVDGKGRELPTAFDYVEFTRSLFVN
Chain of UniProt P23284 (P23284 whole entry): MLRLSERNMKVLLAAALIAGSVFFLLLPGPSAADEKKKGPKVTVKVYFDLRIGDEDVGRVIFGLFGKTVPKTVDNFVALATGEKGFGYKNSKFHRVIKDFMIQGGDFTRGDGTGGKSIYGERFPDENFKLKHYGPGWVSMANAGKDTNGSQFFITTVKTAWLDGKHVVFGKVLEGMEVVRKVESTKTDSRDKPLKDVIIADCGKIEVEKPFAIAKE
Chain of UniProt O96005 (O96005 whole entry): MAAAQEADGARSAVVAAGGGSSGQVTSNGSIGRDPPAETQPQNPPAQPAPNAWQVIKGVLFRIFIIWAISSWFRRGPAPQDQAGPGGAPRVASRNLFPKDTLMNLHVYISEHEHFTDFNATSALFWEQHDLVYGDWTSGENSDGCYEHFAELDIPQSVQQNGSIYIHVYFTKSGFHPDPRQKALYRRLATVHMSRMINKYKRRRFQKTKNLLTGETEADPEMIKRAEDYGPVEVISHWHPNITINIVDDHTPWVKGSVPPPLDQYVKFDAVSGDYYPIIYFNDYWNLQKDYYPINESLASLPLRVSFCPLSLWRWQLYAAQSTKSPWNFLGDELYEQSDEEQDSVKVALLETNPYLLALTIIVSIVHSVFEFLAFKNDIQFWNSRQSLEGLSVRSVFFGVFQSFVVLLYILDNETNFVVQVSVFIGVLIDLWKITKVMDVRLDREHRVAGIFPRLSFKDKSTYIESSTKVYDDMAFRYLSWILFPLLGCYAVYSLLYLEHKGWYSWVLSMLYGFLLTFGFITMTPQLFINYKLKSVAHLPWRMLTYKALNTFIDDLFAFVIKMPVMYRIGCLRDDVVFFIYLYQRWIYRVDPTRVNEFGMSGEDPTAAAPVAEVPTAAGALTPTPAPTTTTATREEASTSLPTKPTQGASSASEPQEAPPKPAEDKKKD
Chain of UniProt P32004 (P32004 whole entry): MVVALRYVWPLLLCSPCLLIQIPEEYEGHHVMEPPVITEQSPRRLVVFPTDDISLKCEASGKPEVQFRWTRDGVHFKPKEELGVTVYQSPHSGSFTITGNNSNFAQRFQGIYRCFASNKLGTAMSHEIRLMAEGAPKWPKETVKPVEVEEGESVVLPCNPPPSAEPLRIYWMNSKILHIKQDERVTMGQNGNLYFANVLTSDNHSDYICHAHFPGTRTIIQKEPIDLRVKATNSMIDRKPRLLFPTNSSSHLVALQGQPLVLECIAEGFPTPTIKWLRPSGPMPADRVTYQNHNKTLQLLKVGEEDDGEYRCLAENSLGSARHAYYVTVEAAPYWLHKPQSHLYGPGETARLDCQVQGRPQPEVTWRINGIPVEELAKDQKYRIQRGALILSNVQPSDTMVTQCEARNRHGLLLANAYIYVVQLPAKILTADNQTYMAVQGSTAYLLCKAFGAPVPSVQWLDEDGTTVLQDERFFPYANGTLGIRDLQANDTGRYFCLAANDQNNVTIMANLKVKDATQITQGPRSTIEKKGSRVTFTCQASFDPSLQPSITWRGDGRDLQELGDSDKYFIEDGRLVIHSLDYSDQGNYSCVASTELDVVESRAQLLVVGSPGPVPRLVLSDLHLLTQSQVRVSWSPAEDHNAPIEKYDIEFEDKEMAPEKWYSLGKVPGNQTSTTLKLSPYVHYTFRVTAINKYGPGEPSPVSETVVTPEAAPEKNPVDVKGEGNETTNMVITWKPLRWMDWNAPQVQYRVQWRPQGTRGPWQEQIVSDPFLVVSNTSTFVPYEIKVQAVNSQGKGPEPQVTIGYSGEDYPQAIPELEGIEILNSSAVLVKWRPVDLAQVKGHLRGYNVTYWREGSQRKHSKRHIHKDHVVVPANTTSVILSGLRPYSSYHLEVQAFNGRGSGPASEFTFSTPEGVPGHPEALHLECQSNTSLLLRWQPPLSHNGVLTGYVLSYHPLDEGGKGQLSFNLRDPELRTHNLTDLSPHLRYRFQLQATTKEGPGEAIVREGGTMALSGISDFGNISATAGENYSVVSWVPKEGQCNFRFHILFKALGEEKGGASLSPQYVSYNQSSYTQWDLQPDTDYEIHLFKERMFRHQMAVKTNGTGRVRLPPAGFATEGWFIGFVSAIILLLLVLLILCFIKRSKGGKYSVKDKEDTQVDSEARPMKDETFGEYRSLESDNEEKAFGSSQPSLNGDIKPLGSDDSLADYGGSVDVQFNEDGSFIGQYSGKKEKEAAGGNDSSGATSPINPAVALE
Chain of UniProt P80303 (P80303 whole entry): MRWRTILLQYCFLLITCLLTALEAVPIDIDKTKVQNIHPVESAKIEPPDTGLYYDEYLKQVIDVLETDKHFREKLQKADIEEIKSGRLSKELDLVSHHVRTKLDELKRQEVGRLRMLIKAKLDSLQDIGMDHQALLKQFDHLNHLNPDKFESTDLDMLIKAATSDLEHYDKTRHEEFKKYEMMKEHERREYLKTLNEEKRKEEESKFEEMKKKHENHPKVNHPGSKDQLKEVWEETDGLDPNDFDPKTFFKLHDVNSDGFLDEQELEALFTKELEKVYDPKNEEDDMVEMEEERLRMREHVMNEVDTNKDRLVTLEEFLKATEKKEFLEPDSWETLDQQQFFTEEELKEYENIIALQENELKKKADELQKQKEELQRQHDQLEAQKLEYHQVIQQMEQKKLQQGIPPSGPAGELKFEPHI

Compound in this experiment: C#CCNC(=O)CCSSCCC(=O)NCCc1ccc(C=O)c(C=O)c1
In words: lysine labeling ratio R10:1 (500 µM / 50 µM probe), SILAC-ABPP in living cells; higher = lower intrinsic lysine reactivity toward the probe, active = 2 or less. Particulars: HeLa; probe concentrations 500 vs 50 µM. Summed up: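 In PBS at room temperature, living HeLa cells grown with SILAC light or heavy labels were treated with 50 µM or 500 µM of an alkyne-tagged, disulfide-linked lysine probe, with label swaps in both directions. Analysis was by LC-MS/MS on a TIMS-TOF Pro after click to biotin-azide, neutravidin capture and DTT release. For each lysine, R is the median across forward and reverse replicates of the filtered median high-probe/low-probe MS1 peptide ratio, capped at 20.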
“CD44 (lysine site: K38) (UniProt P16070)”: the “lysine labeling ratio R10:1” value is 5.01 (inactive).
As for “ACIN1 (lysine site: K143) (UniProt Q9UKV3)”, the “lysine labeling ratio R10:1” value is 0.535 (active).
With “SPTAN1 (lysine site: K296) (UniProt Q13813)”, the “lysine labeling ratio R10:1” value was 2.12 (inactive).
Take “PPIB (lysine site: K181) (UniProt P23284)”: the “lysine labeling ratio R10:1” value is 3.57 (inactive).
For “SPTBN1 (lysine site: K1884) (UniProt Q01082)” the value was 4.5 (inactive).
For UniProt Q9UHN6 (lysine site: K767) the value was 3.26 (inactive).
As to “ALDOA (lysine site: K330) (UniProt P04075)”, the “lysine labeling ratio R10:1” value was 2.76 (inactive).
For “LAMC1 (lysine site: K1354) (UniProt P11047)”, the “lysine labeling ratio R10:1” value was 1.67 (active).
As to “HNRNPM (lysine site: K716) (UniProt P52272)”, the “lysine labeling ratio R10:1” value is 1.35 (active).
UniProt P02768 (lysine site: K438): the “lysine labeling ratio R10:1” value was 10 (inactive).
For “SERPINH1 (lysine site: K334) (UniProt P50454)” the value was 2.28 (inactive); for “TLN1 (lysine site: K147) (UniProt Q9Y490)”, 1.5 (active); for “DNASE1L1 (lysine site: K107) (UniProt P49184)”, 1.25 (active).
For “LNPEP (lysine site: K626) (UniProt Q9UIQ6)” the value was 0.72 (active); for “PPIB (lysine site: K98) (UniProt P23284)”, 1.78 (active).
With “MTHFD2 (lysine site: K50) (UniProt P13995)” the figure was 3.56 (inactive).
Regarding “L1CAM (lysine site: K381) (UniProt P32004)”, the “lysine labeling ratio R10:1” value is 14 (inactive).
For UniProt Q15149 (lysine site: K2553) the value was 3.44 (inactive); for “ITGA3 (lysine site: K895) (UniProt P26006)”, 2.18 (inactive).
For “HNRNPA1 (lysine site: K8) (UniProt P09651)”, the “lysine labeling ratio R10:1” value is 4.27 (inactive).
With UniProt Q15149 (lysine site: K877) the figure was 2.95 (inactive); with “SEMA3C (lysine site: K247) (UniProt Q99985)”, 4.79 (inactive); with “EIF2S3 (lysine site: K70) (UniProt P41091)”, 3.79 (inactive).
For “FLNA (lysine site: K2473) (UniProt P21333)” the value was 3.58 (inactive).
On to “RALA (lysine site: K143) (UniProt P11233)”, for which the “lysine labeling ratio R10:1” value was 2.44 (inactive).
Consider “NUCB2 (lysine site: K184) (UniProt P80303)”, for which the “lysine labeling ratio R10:1” value was 2.65 (inactive).
For “ICAM1 (lysine site: K469) (UniProt P05362)” the value was 4.19 (inactive); for UniProt P62805 (lysine site: K17), 2.71 (inactive); for “MCAM (lysine site: K185) (UniProt P43121)”, 3.4 (inactive).
Consider UniProt Q8WXI7 (lysine site: K13676), for which the “lysine labeling ratio R10:1” value was 3.84 (inactive).
On to “VIM (lysine site: K334) (UniProt P08670)”, for which the “lysine labeling ratio R10:1” value was 5.58 (inactive).
Turning to “CD58 (lysine site: K62) (UniProt P19256)”, the “lysine labeling ratio R10:1” value is 5.48 (inactive).
Regarding “CLPTM1 (lysine site: K224) (UniProt O96005)”, the “lysine labeling ratio R10:1” value is 1.69 (active).
As for “SPTAN1 (lysine site: K1546) (UniProt Q13813)”, the “lysine labeling ratio R10:1” value is 0.8 (active).
For “EEF2 (lysine site: K407) (UniProt P13639)” the value was 1.45 (active).
With “DISP1 (lysine site: K380) (UniProt Q96F81)” the figure was 2.05 (inactive).
With “ATP6V0D1 (lysine site: K288) (UniProt P61421)” the figure was 1.76 (active).
For the target “DDX5 (lysine site: K284) (UniProt P17844)”, the “lysine labeling ratio R10:1” value was 0.51 (active).
On to “NOTCH2 (lysine site: K1058) (UniProt Q04721)”, for which the “lysine labeling ratio R10:1” value is 1.5 (active).
For UniProt Q8N441 (lysine site: K218) the value was 1.33 (active).
